Results as given in PubChem BioAssay (NCATS).
Results filed as inconclusive are left out. Active and inactive are the calls of the source. Unless noted, calls follow the shape of the dose curve; as a rule, active = well fitted curve in either direction with a large enough effect (not every such curve was filed as active); inconclusive = small, poorly fitted or top-dose-only effect, or another doubt; inactive = flat fitted curve, though single readings scatter.

Assays:
[1] = AP1 Signaling Pathway (AID 357); details: ME-180 AP-1-bla reporter, EGF-induced, beta-lactamase ratio, 5 h; at 17.2 µM (top of the series) unless noted;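 also: ME-180 reporter cells stimulated with EGF at its EC50 level; % is scaled to controls: 0 for no effect and ±100 for the full control effect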
How it was run: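 Beta-lactamase reporter under AP-1 response element, ME-180 background. Stimulus: EC50 EGF. Compound exposure 5 h, 37 °C. Detection: CCF4, 2.5 h RT, 460/530 nm. Values: AC50 from titration.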

[2] = Stat Signaling Pathway (AID 446); details: ME-180 SIE beta-lactamase reporter, IL-6 stimulated, 5 h; at 17.2 µM (top of the series) unless noted;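 also: ME-180 cervical cancer cells given 40 pM IL-6 alongside compound; SIE-controlled beta-lactamase reporter measured as 460/530 nm FRET emission ratio; % is scaled to controls: 0 for no effect and ±100 for the full control effect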
How it was run: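 Reporter line: ME-180 cervical carcinoma, SIE-beta-lactamase. Treatment: compound with 40 pM IL-6, 5 hrs, 37 C, in low-serum OPTI-MEM with 10 mM HEPES pH 7.3. Detection: 460/530 nm fluorescence.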

[3] = target: Glucocorticoid receptor (Homo sapiens) (UniProt P04150); experiment: GR-GFP Redistribution (AID 450;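 active = compounds whose dose series gives a full or clear partial fitted curve of increased nuclear translocation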; also: potency is read from the fitted curve at half-maximal effect); details: U2OS GR-GFP nuclear translocation, laser cytometry, 2 h; series mostly up to 20.6 µM
Sequence of Glucocorticoid receptor (Homo sapiens) (P04150 whole entry, looked up, the tested form may be a part): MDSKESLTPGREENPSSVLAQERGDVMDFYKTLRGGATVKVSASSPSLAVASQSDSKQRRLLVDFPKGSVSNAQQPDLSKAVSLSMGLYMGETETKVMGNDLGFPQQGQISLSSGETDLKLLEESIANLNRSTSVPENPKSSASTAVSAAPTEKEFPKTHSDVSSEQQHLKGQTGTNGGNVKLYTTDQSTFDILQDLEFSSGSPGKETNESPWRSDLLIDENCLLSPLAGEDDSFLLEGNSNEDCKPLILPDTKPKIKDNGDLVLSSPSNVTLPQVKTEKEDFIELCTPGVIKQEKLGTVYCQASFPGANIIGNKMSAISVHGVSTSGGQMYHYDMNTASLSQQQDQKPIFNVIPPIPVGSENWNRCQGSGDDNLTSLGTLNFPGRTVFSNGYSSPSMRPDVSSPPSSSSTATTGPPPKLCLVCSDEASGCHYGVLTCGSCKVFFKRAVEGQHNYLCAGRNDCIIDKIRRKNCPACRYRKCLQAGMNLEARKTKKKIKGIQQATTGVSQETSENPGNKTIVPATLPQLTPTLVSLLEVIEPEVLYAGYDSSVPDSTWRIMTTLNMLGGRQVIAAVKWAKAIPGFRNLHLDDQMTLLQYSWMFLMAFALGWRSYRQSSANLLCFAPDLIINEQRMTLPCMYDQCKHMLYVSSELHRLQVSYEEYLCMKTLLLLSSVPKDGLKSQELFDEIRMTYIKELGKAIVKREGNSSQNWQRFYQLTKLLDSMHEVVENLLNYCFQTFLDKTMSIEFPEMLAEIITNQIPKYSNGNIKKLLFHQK

[4] = target: Glucocorticoid receptor (Homo sapiens) (UniProt P04150); experiment: GR-EFC Redistribution (AID 451; calls by dose curve; also: potency is read from the fitted curve at half-maximal effect); details: CHO-K1 GR-EFC translocation, beta-gal luminescence, 2 h
How it was run: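 CHO-K1 cells expressing nuclear EA and GR-ED fragments of b-gal; compounds titrated up to 46 uM final, 2 h at 37 C. GR nuclear translocation read as complemented b-gal luminescence after 1 h RT detection.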

[5] = target: Mitogen-activated protein kinase 10 (Mus musculus) (UniProt Q61831); experiment: JNK3 AlphaScreen Assay (AID 530); details: JNK3 lysate, c-Jun phosphorylation; series mostly up to 57.1 µM;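 also: kinase came from lysate of stimulated human HepG2 cells; signal reports phosphorylation of biotinylated GST-cJun 1-79 at Ser73 with 10 µM ATP; % is scaled to controls: 0 for no effect and ±100 for the full control effect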
How it was run: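 qHTS format: compounds tested as titrations against IL-1beta/TNF-alpha-activated HepG2 lysate JNK3 with biotin-GST-cJun substrate and 10 uM ATP at room temperature. Loss of anti-phospho-cJun AlphaScreen signal indicates inhibition.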

[6] = target: 3',5'-cyclic-AMP phosphodiesterase 4B (Homo sapiens) (UniProt Q07343); experiment: qHTS Assay for Inhibitors of PDE-IV (AID 607; active = well fitted activation curve with a large enough effect in the main read-out, with a control signal flat, not every such curve was filed as active; also: % of control where 0% means no effect); details: HEK293 ACTOne CNG channel cells, membrane potential fluorescence; series mostly up to 22.9 µM
Sequence of 3',5'-cyclic-AMP phosphodiesterase 4B (Homo sapiens) (Q07343 whole entry, looked up): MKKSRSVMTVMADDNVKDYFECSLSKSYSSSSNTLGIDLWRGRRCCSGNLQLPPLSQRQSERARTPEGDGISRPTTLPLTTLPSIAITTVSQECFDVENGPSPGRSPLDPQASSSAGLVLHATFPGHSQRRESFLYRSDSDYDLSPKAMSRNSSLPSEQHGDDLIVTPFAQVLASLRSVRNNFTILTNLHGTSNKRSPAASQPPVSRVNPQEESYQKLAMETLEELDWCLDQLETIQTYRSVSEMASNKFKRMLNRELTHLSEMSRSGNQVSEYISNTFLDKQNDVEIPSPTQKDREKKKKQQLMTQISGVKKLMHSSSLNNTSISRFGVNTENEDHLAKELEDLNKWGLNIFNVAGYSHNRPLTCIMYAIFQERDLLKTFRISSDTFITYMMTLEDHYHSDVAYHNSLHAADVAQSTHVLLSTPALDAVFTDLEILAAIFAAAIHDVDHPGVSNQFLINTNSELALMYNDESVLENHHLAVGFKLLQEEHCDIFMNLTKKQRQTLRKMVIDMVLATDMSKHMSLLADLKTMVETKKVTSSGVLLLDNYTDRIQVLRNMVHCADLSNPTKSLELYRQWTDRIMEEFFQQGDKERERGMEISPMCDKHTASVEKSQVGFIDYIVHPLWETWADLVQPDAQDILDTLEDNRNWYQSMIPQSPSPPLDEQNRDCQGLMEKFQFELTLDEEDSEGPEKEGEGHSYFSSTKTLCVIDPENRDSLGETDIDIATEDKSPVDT
How it was run: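 Cell-based read-out of cAMP via a modified cyclic nucleotide-gated channel and membrane potential dye (535/590 nm) in HEK293 cells expressing PDE4 endogenously. Compounds tested up to 22.9 uM final; 100 uM RO 20-1724 reference.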

[7] = target: Cytochrome P450 3A4 (Homo sapiens) (UniProt P08684); experiment: qHTS Assay for Activators of Cytochrome P450 3A4 (AID 885; active = well fitted activation curve with a large enough effect; also: nearly all actives have a fitted effect of over 65% in size); details: recombinant CYP3A4, Luciferin-PPXE luminescence, 60 min; series mostly up to 57.1 µM
Sequence of Cytochrome P450 3A4 (Homo sapiens) (P08684 whole entry, looked up): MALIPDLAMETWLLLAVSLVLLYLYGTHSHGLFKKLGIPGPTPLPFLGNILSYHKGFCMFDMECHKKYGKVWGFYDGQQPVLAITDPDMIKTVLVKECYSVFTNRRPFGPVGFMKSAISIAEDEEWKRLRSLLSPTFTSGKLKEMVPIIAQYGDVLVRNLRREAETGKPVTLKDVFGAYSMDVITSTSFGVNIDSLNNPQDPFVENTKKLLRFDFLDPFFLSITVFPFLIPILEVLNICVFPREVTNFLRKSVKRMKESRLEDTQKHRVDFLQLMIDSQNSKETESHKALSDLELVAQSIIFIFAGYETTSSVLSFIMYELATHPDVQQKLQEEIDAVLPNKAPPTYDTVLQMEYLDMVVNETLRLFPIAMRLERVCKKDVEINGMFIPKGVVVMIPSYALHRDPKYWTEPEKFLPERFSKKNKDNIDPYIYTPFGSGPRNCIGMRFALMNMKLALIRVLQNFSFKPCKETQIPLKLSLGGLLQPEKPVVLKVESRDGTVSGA
How it was run: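 Signal was normalized against complete inhibition by 57 uM ketoconazole. The reaction used 20nM CYP3A4 with 25uM Luciferin-PPXE, 10-min compound preincubation and a 60-min NADPH-supported step at RT.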

[8] = qHTS Assay for Identification of Small Molecule Agonists for Hypoxia Response Element Signaling Pathway (AID 914; active = well fitted activation curve with a large enough effect in the signal ratio, with a control signal flat, not every such curve was filed as active; the % refers to the signal ratio; also: potency is read from the fitted curve at half-maximal effect; as to activation: % of control where 0% means no effect); details: ME-180 (cervical carcinoma) HRE-bla reporter, beta-lactamase ratio, CoCl2, 17 h; activation: stronger effect = higher value
How it was run: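 HRE-bla ME-180 cells, overnight plating in Opti-MEM with 0.5% dialyzed FBS; cpd titration + EC50 CoCl2, 17 h, 37 degrees Celsius; CCF4 2.5 h RT; 460/530 nm ratio; AC50.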

CC[C@H](c1ccccc1)c1cc(C(C)(C)C)cc(C(C)(C)C)c1O
inactive: activity change, negative = inhibition [1] 7.36% [at 7.69 µM] | activity, negative = inhibition [2] 3.9% [at 7.69 µM] | Potency [3] > 46 µM | Potency [4] > 9.22 µM | activity change, negative = inhibition [5] 6.57% [at 11.4 µM] | Potency [6] | activity change, positive = activation [7] -33% [at 11.4 µM]

CC(C)C1Cc2c(C#N)c(N)n(C)c(=S)c2CO1 (stereo unspecified)
inactive: activity change, negative = inhibition [1] -4.25% | activity, negative = inhibition [2] 4.22% | Potency [3] > 20.6 µM | activation [8] -0.94%

CCc1ccc(-c2cn3nc(C)c(C)nc3n2)cc1
active: Potency [8] 10 µM
inactive: activity change, negative = inhibition [1] 0.521% | activity, negative = inhibition [2] 11.8% | Potency [3] > 20.6 µM

Cc1nc(Sc2cccn2C)c(C(F)(F)F)c(=O)[nH]1
inactive: activity change, negative = inhibition [1] -5.32% | activity, negative = inhibition [2] -1.21% | Potency [3] > 20.6 µM | activation [8] 6.77%

CCOC(=O)c1sc2c(c1C)c(=O)c(C(=O)OCC)cn2CC
inactive: activity change, negative = inhibition [1] -9.16% | activity, negative = inhibition [2] 6.04% | Potency [3] > 20.6 µM | activation [8] 16.2%

CCCCCNC(=O)c1c(N)n(/N=C/c2ccco2)c2nc3ccccc3nc12
active: Potency [8] 7.94 µM
inactive: activity change, negative = inhibition [1] 20.3% | activity, negative = inhibition [2] 28.5% | Potency [3] > 20.6 µM

CC(C)OCCCn1c(=N)c(C(N)=S)cc2c(=O)n3ccccc3nc21
inactive: activity change, negative = inhibition [1] -4.52% | activity, negative = inhibition [2] -1.51% | Potency [3] > 20.6 µM | activation [8] 13.6%

CCCN(CCC)c1nc2ccccc2nc1C(C#N)C(=O)OC(C)COC (stereo unspecified)
inactive: activity change, negative = inhibition [1] -15.4% | activity, negative = inhibition [2] -20.4% | Potency [3] > 20.6 µM | activation [8] -6.34%

O=C(c1ccc(=O)oc1)N1CCOCC1
inactive: activity change, negative = inhibition [1] 17.3% | activity, negative = inhibition [2] -0.795% | Potency [3] > 20.6 µM | activation [8] 5.28%

Cc1ccccc1C(=O)c1ccc2c(c1)n(C)c(=O)n2C
inactive: activity change, negative = inhibition [1] 4.88% | activity, negative = inhibition [2] -15.6% | Potency [3] > 20.6 µM | activation [8] -17.8%

COCCCNC(=O)c1c(N)n(/N=C/c2cccnc2)c2nc3ccccc3nc12
active: Potency [8] 10 µM
inactive: activity change, negative = inhibition [1] -15.5% | activity, negative = inhibition [2] -20.9% | Potency [3] > 20.6 µM

Cc1nn(-c2ccccc2)c2c1C(=O)NC(=O)C(C)(C)C2
inactive: activity change, negative = inhibition [1] -3.8% | activity, negative = inhibition [2] 3.56% | Potency [3] > 20.6 µM | activation [8] -11.1%

CC(CN1CCN(C)CC1)OC(=O)c1ccc(Cl)cc1Cl (stereo unspecified)
inactive: activity change, negative = inhibition [1] 12% | activity, negative = inhibition [2] -1.03% | Potency [3] > 20.6 µM | activation [8] -4.39%

COc1ccc(-n2c(SCC(N)=O)nc3sc4c(c3c2=O)CCN(C)C4)cc1
inactive: activity change, negative = inhibition [1] -7.72% | activity, negative = inhibition [2] 2.19% | Potency [3] > 20.6 µM | activation [8] -0.0215%

CCN1CCN(c2nc3c(C)cccn3c(=O)c2/C=C(\C#N)S(=O)(=O)c2ccccc2)CC1
inactive: activity change, negative = inhibition [1] -5.82% | activity, negative = inhibition [2] -5.71% | Potency [3] > 20.6 µM | activation [8] 5.25%

CCOC(=O)CSc1nnc(C)c(=O)[nH]1
inactive: activity change, negative = inhibition [1] 12.3% | activity, negative = inhibition [2] -1.23% | Potency [3] > 20.6 µM | activation [8] -0.909%

CCc1cc(=O)oc2c(CN3CCCC3)c(O)c(Cl)cc12
active: Potency [8] 7.94 µM
inactive: activity change, negative = inhibition [1] 12.3% | activity, negative = inhibition [2] 4.15% | Potency [3] > 20.6 µM
